Experimental data from PubChem BioAssay.
Active and inactive are the calls of the source.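 The calls were made as follows, unless noted: active = visual image review flags a hit and inhibition of aggregation exceeds 20%; inconclusive = visual hit but inhibition at or below 20%; inactive = no hit on visual image review.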

Key:
[1] = inhibitors of TNFa-induced NFkB p65 translocation, primary screen, imaging, HUVEC, MLSMR starter and 10KST1 sets (AID 438;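 active = inhibition above 20% together with a positive visual image hit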;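 also: compound added about 3h40 before a 20 min TNFalpha stimulation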;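 as to inhibition: signal is the nuclear over cytoplasmic p65 intensity ratio per well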); details: HUVEC TNFa-induced p65 nuclear translocation; cell count: measured here: nuclei count (cytotoxicity indicator), at 2.08 µM; inhibition: at 2 µM, stronger effect = higher value, 0% TNFa-plus-vehicle, 100% no-TNFa wells
[2] = inhibitors of mutant huntingtin aggregation, primary screen, imaging, exon1htt(103Q)mCFP cells, high-content imaging (AID 483); details: exon1htt(103Q)mCFP cell line, aggregate imaging, at 2 µM; inhibition of aggregation: stronger effect = higher value; nuclei count: measured here: cell count, toxicity;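 also: compound exposure lasted 3 days before fixation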;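 as to nuclei count: percent of the per-plate median nuclei count of sample wells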
[3] = inhibitors of E-selectin induction by TNFa, primary screen, imaging, HUVEC, immunofluorescence, MLSMR starter and 10KST1 sets (AID 487;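 active = visually confirmed hit in the image check and inhibition above 20%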;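 as to inhibition: signal is fraction of cell area covered by stained E-selectin grains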;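 as to nuclei count: 100% = median nuclei count of all wells on the same plate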); details: HUVEC TNFalpha-induced E-selectin immunofluorescence imaging, at 2 µM; inhibition: stronger effect = higher value; nuclei count: measured here: cell number, toxicity
[4] = molecular target: Voltage-gated potassium channel subunit beta-2 (Rattus norvegicus) (UniProt P62483); assay: KvBeta enzyme negative modulators, primary screen, biochemical, NADPH fluorescence (AID 622;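 active = fluorescence slope higher than the sample average by over 3 SD, cut at about -0.22 in these data, passing the limit was not always enough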;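 also: slope of raw intensity against log time taken from 70 to 1610 s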); details: recombinant KvBeta, 4-cyanobenzaldehyde reduction, at 10 µM, stronger effect = higher value
[5] = molecular target: Voltage-gated potassium channel subunit beta-2 (Rattus norvegicus) (UniProt P62483); assay: KvBeta positive modulators, primary screen, biochemical, NADPH fluorescence (AID 623;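 active = NADPH fluorescence slope more negative than the mean of all samples by about 3 SD, 99.7% confidence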;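 also: fluorescence intensity change per second fitted from 20 to 320 s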); details: Recombinant KvBeta, NADPH fluorescence decrease slope, 10 min; at 10 µM; stronger effect = lower value
[6] = molecular target: Alpha-2C adrenergic receptor (Homo sapiens) (UniProt P18825); assay: modulators of alpha2C/GIRK thallium flux, primary screen, cell-based, HEK293 alpha2C/GIRK1/2 (AID 624;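 active = fluorescence slope after compound addition differing from the mean of all screened samples at 99.7% confidence, in either direction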;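 also: slope of fluorescence ratio to pre-addition baseline per second over 15 to 24 s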); details: thallium flux BTC fluorescence, at 10 µM, actives lie on both sides
[7] = inhibitors of Sendai virus-induced IRF3 signaling, primary screen, TLR/RLR signaling modifier project, cell-based, Sendai virus stimulus, luciferase, 10K MLSCN set (AID 602276;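 active = inhibition at or above 50% at 10 µM; inactive = inhibition below 50%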;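 also: firefly luciferase from ISG56 promoter only with Renilla not read in this screen; 0% = Sendai virus plus DMSO and 100% = medium plus DMSO without virus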); details: HEK293 RL24 IRF3 luciferase reporter, at 10 µM, stronger effect = higher value
[8] = inhibitors of poly I:C-induced TLR3 signaling, primary screen, cell-based, poly I:C stimulus, luciferase, 10K MLSCN set (AID 602277;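 active = inhibition of the reporter signal at or above 50%; inactive = inhibition below 50%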); details: HEK293-TLR3 RL24 IRF3 luciferase reporter, at 10 µM, stronger effect = higher value

Alpha-2C adrenergic receptor (Homo sapiens), sequence (P18825 whole entry, looked up): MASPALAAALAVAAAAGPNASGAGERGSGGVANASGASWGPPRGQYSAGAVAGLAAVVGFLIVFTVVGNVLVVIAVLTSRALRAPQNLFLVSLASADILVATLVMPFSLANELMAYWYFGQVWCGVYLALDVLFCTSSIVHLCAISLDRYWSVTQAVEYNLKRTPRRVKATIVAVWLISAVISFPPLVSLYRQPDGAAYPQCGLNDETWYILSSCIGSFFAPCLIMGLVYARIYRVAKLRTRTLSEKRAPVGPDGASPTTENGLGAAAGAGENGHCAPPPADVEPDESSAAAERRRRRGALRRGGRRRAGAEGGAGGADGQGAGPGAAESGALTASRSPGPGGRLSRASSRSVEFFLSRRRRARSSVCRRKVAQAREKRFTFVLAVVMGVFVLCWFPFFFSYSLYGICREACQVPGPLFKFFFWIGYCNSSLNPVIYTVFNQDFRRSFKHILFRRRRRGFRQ
Voltage-gated potassium channel subunit beta-2 (Rattus norvegicus), sequence (P62483 whole entry, looked up): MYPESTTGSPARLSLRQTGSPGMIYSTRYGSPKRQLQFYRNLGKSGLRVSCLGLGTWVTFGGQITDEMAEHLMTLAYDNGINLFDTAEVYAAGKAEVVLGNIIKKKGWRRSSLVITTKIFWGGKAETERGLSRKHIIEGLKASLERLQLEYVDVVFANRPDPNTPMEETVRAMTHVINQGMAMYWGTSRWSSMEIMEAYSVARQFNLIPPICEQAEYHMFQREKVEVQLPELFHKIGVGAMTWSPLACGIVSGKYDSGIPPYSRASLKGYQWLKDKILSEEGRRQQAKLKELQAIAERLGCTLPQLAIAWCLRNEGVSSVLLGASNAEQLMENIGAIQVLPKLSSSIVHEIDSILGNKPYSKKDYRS

| SMILES | cell count [1] | inhibition [1] | inhibition of aggregation [2] | nuclei count [2] [%] | inhibition [3] | nuclei count [3] [%] | fluorescence slope [4] | NADPH fluorescence slope [5] | slope [6] | inhibition [7] | inhibition [8] |
| --- | --- | --- | --- | --- | --- | --- | --- | --- | --- | --- | --- |
| Cc1ccc(-c2nn(-c3ccccc3)cc2CN(Cc2ccccc2)C(=O)CCC(=O)O)o1 | 329 | 7.1% (inactive) | -24.5% (inactive) | 107 | -66.8% (inactive) | 120 | -0.429 (inactive) | -2.6e-05 (inactive) | 0.00807 (inactive) | 12.8% (inactive) | 19.6% (inactive) |
| CCOc1cccc(OCCCCn2ccnc2)c1 | 339 | -3.1% (inactive) | -7.7% (inactive) | 99 | -124% (inactive) | 114 | -0.36 (inactive) | 5e-05 (inactive) | 0.00579 (inactive) | 9.17% (inactive) | 21.4% (inactive) |
| CCCN1CCC(NC(=O)Nc2ccc(OC)c(OC)c2)CC1 | 308 | -0.5% (inactive) | 12.6% (inactive) | 87.5 | -43.3% (inactive) | 107 | -0.383 (inactive) | 1.9e-05 (inactive) | 0.00372 (inactive) | 9.89% (inactive) | 33.2% (inactive) |
| Cc1ccc(Cn2nnnc2CN2CCC(O)(c3ccccc3F)CC2)cc1 | 784 | 0.2% (inactive) | 12.3% (inactive) | 96.1 | -57% (inactive) | 122 | -0.498 (inactive) | -5.4e-05 (inactive) | 0.00492 (inactive) | 20.8% (inactive) | 16.6% (inactive) |
| COC(=O)Oc1c(Br)c(=O)oc2ccccc12 | 594 | 7.7% (inactive) | -8.6% (inactive) | 99.4 | -49.4% (inactive) | 110 | -0.443 (inactive) | -3.2e-05 (inactive) | 0.00521 (inactive) | -15.5% (inactive) | -23.7% (inactive) |
| Cc1ccccc1NC(=O)C1CCCN(S(=O)(=O)c2cnc[nH]2)C1 (centres undefined) | 726 | -11% (inactive) | 21.2% (inactive) | 109 | -26.7% (inactive) | 124 | -0.564 (inactive) | -2e-05 (inactive) | 0.0067 (inactive) | 10.6% (inactive) | 32.6% (inactive) |
| COc1ccc2[nH]c(C)c(CCN3C(=O)OC(C)(C)C3(C)O)c2c1 (centres undefined) | 754 | -4% (inactive) | -15.3% (inactive) | 97.3 | -2.5% (inactive) | 111 | -0.561 (inactive) | -4.3e-05 (inactive) | 0.00701 (inactive) | 6.33% (inactive) | 23.6% (inactive) |
| CCc1ccc2[nH]c(=O)c(C(c3nnnn3CC3CCCO3)N3CCCc4ccccc43)cc2c1 (centres undefined) | 339 | -8.5% (inactive) | 12.7% (inactive) | 87.5 | 22.4% (inactive) | 97.3 | -0.422 (inactive) | -4.4e-05 (inactive) | 0.00442 (inactive) | 22.7% (inactive) | 32.6% (inactive) |
| COC(=O)c1ccc(NC2(C#N)C(=O)Nc3ccccc32)cc1 (centres undefined) | 246 | 7.6% (inactive) | 15% (inactive) | 95.5 | -208% (inactive) | 116 | -0.408 (inactive) | -1.9e-05 (inactive) | 0.00466 (inactive) | 19% (inactive) | 8.66% (inactive) |
| Cc1ccc(C)c(N2CCN(C(=O)c3cc4ccccn4n3)CC2)c1 | 584 | -2.9% (inactive) | -16.9% (inactive) | 103 | -31.8% (inactive) | 118 | -0.615 (inactive) | -2.1e-05 (inactive) | 0.00707 (inactive) | -3.21% (inactive) | 21.6% (inactive) |
| Cc1nn(C)c(C)c1S(=O)(=O)N1CCCC(C(=O)N2CCN(c3ccc(Cl)cc3)CC2)C1 (centres undefined) | 288 | -3.9% (inactive) | -45.6% (inactive) | 94.8 | -270% (inactive) | 85.9 | -0.591 (inactive) | -1.7e-05 (inactive) | 0.00589 (inactive) | 11.1% (inactive) | 11.6% (inactive) |
| COC(=O)c1ccccc1NC(=O)CC(NCc1ccccc1)C(=O)O (centres undefined) | 619 | -5% (inactive) | -34.3% (inactive) | 124 | -21.4% (inactive) | 116 | -0.418 (inactive) | -8.7e-06 (inactive) | 0.00289 (inactive) | -10.8% (inactive) | 16.2% (inactive) |
| O=C1c2ccccc2C(=O)N1CNc1ccccc1 | 425 | -2.7% (inactive) | -3.7% (inactive) | 112 | -144% (inactive) | 118 | -0.603 (inactive) | -1.7e-05 (inactive) | 0.00312 (inactive) | 7.68% (inactive) | -8.22% (inactive) |
| O=C(Nc1cccc2ccccc12)c1cnccn1 | 419 | 11.7% (inactive) | 5.1% (inactive) | 96.9 | -180% (inactive) | 117 | -0.52 (inactive) | -3.3e-05 (inactive) | 0.00645 (inactive) | -180% (inactive) | 99.3% (active) |
| Cc1noc(C)c1COC(=O)c1ccccc1Oc1ccccc1 | 583 | -25.6% (inactive) | -12% (inactive) | 106 | -22.7% (inactive) | 146 | -0.627 (inactive) | -3.8e-07 (inactive) | 0.00533 (inactive) | 4.67% (inactive) | 22.4% (inactive) |
| CCOC(=O)c1ccccc1NC(=O)c1cc2sccc2n1C | 740 | -42.9% (inactive) | 5.5% (inactive) | 107 | -20.5% (inactive) | 101 | -0.483 (inactive) | 1.4e-05 (inactive) | 0.00572 (inactive) | -3.63% (inactive) | -15.2% (inactive) |
| CCOC(=O)c1ccc(N2C(=O)CC(N(C)CCc3ccc(OC)c(OC)c3)C2=O)cc1 (centres undefined) | 451 | -7.1% (inactive) | 2.9% (inactive) | 94.2 | -20.7% (inactive) | 117 | -0.431 (inactive) | 3.6e-05 (inactive) | 0.00246 (inactive) | -7.6% (inactive) | 25.6% (inactive) |
| Cc1sc(NC(=O)CSc2nnc(COc3ccccc3)n2C)c(C#N)c1C | 602 | 2.2% (inactive) | 15.6% (inactive) | 93.8 | -77.2% (inactive) | 113 | -0.335 (inactive) | 5.1e-06 (inactive) | 0.00494 (inactive) | -3.28% (inactive) | -13.7% (inactive) |
| COc1ccc(NC(=O)CN2CCN(S(=O)(=O)c3ccc(Cl)cc3)CC2)cc1 | 333 | 1.1% (inactive) | 17.3% (inactive) | 123 | 5% (inactive) | 116 | -0.411 (inactive) | -2.8e-05 (inactive) | 0.00382 (inactive) | 11.8% (inactive) | 17.3% (inactive) |
| O=S(=O)(Nc1ccc2c(c1)OCO2)c1ccc(Br)s1 | 285 | -5.5% (inactive) | 14.8% (inactive) | 92.9 | 8.4% (inactive) | 95.6 | -0.31 (inactive) | 1.5e-05 (inactive) | 0.00308 (inactive) | 0.155% (inactive) | -19.3% (inactive) |
| O=C(Cc1ccccc1)Nc1ccc(CN2CCOCC2)cc1 | 451 | -5.4% (inactive) | -17.1% (inactive) | 104 | -2.9% (inactive) | 107 | -0.418 (inactive) | -3.3e-05 (inactive) | 0.00462 (inactive) | -34% (inactive) | -71.3% (inactive) |
| O=C(CCCNS(=O)(=O)c1ccccc1)NCc1ccco1 | 242 | -6.9% (inactive) | 22.9% (inactive) | 80.7 | 27.9% (inactive) | 80.8 | -0.425 (inactive) | -1.4e-05 (inactive) | 0.00453 (inactive) | 12.9% (inactive) | 10.4% (inactive) |
| CCN(CC)S(=O)(=O)c1ccc(NC2CCCc3ccccc32)nc1 (centres undefined) | 451 | 7.1% (inactive) | 15.4% (inactive) | 103 | – | 163 | -0.594 (inactive) | -3e-05 (inactive) | 0.00558 (inactive) | 11.9% (inactive) | 17.1% (inactive) |
| CCOc1ccc2nc(SCc3ccc(C(=O)OC)o3)[nH]c2c1 | 335 | 15.9% (inactive) | 16.9% (inactive) | 96.5 | -39.4% (inactive) | 112 | -0.546 (inactive) | 2e-06 (inactive) | 0.00497 (inactive) | 8.32% (inactive) | -5.74% (inactive) |
| CCOc1ccc(Nc2nc(Cc3nnc(SCC(N)=O)o3)cs2)cc1 | 453 | 6.7% (inactive) | -0.8% (inactive) | 104 | – | 154 | -0.608 (inactive) | -2.2e-05 (inactive) | 0.00638 (inactive) | 9.26% (inactive) | 14% (inactive) |
| CC(C)N(C(=O)CSc1nnc(-c2cc3ccccc3cc2O)n1Cc1ccco1)C(C)C | 836 | 6.2% (inactive) | -6.1% (inactive) | 107 | 4.9% (inactive) | 102 | -0.47 (inactive) | -2.4e-05 (inactive) | 0.00627 (inactive) | -4.55% (inactive) | 7.55% (inactive) |
| Cc1cccc(NC(=O)CSc2nnc(-c3ccccc3C)o2)c1 | 414 | 0.8% (inactive) | -0.2% (inactive) | 92 | – | 116 | -0.32 (inactive) | -4.9e-05 (inactive) | 0.00441 (inactive) | -55.2% (inactive) | -86.9% (inactive) |
